# Compound activity from PubChem BioAssay.
# HPGD block – inhibitors of human 15-hydroxyprostaglandin dehydrogenase (HPGD) | P15428 | purified HPGD, NADH fluorescence kinetic, PGE2 substrate | Potency, µM, most hits filed as inhibitors | hit rate 4.3% among 150,000 | AID 894; active = well fitted inhibition curve with a large enough effect, not every such curve was filed as active; inconclusive = small, poorly fitted or top-dose-only effect, or another doubt; inactive = no such curve, though single readings can be large or run the other way
# Target sequence (P15428 whole entry, looked up): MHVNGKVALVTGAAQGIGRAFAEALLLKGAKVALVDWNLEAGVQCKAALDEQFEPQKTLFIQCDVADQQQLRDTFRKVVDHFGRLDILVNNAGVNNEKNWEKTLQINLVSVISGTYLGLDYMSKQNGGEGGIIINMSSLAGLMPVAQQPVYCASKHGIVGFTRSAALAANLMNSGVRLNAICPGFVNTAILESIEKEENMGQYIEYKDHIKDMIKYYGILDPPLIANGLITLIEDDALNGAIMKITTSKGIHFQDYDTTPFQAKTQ
#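 NADH formation kinetics: reaction with 30 uM PGE2 and 1 mM NAD+ (final), 20 nM enzyme, Tris-HCl pH 8 with Tween 20, after 15 min compound preincubation at room temperature. Fluorescence change, last versus first of five reads.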
# KDM4E inh – blocks human JMJD2E demethylase activity; JMJD2E catalytic domain, FDH-coupled NADH fluorescence (FDH is formaldehyde dehydrogenase); Potency, µM (doses to about 57.1 µM), actives largely listed as inhibitors; hit rate 1.6% among 230,000; active = well fitted inhibition curve with a large enough effect, not every such curve was filed as active; inconclusive = small, poorly fitted or top-dose-only effect, or another doubt; inactive = no such curve, though single readings can be large or run the other way; note: nearly all actives have a fitted effect of over 50% in size
# Target sequence (B2RXH2 1-337 limits assumed): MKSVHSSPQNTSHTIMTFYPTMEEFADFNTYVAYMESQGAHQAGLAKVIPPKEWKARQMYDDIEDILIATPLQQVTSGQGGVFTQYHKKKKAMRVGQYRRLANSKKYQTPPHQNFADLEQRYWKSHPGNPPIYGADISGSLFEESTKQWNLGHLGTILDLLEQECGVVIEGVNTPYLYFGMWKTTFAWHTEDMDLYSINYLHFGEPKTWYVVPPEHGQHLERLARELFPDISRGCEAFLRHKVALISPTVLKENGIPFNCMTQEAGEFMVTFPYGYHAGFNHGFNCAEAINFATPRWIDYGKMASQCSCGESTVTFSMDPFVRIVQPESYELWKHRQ
# ALDH1A1 block – blocks purified human ALDH1A1 activity; P00352; Purified ALDH1A1, NADH fluorescence, propionaldehyde substrate; Potency, µM (top dose mostly 75.3 µM), most hits filed as inhibitors; hit rate 7.3% among 220,000; AID 1030; active = well fitted inhibition curve with a large enough effect, not every such curve was filed as active; inconclusive = small, poorly fitted or top-dose-only effect, or another doubt; inactive = no such curve, though single readings can be large or run the other way
# Tau fibril ThT – tau fibrillization inhibition (ThT binding); P10636; recombinant tau K18 P301L, heparin-induced fibrillization, ThT fluorescence; Potency, µM (top dose mostly 57.4 µM), hits mostly inhibitors; hit rate 2.1% among 270,000; AID 1460; note: nearly all actives have a fitted effect of over 55% in size
#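 Aggregation was driven by heparin (20 uM final) acting on recombinant tau […] bearing P301L in 100 mM sodium acetate pH 7; fibrils were detected with Thioflavin T.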
# Tau FP inhib – inhibitors of human tau fibril formation; P10636; K18 P301L tau heparin fibrillization, Alexa594 FP, 6 h; Potency, µM (top dose mostly 57.7 µM), usual class: inhibitors; hit rate 0.39% among 280,000; AID 1468; note: nearly all actives have a fitted effect of over 55% in size
#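 Steps: dispense K18 P301L tau (15 uM plus 0.24 uM Alexa 594 tracer, final) in pH 7 sodium acetate; add compound; add heparin (20 uM final); incubate 6 hr, 37 C; add ThT (30 uM final); after 1 hr ambient, read FP.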
# Tau fluor counter – counter-screen for tau fibril formation inhibitors; tau K18 P301L Alexa594 fluorescence, heparin fibrillization; hit rate 0.93% among 280,000; Potency, µM (doses to about 57.7 µM); note: nearly all actives have a fitted effect of over 55% in size
#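 Human tau K18 P301L (15 uM unlabeled, 0.24 uM Alexa 594-labeled) in 100 mM sodium acetate pH 7 with 20 uM heparin, 6 hr at 37 C. ThT 30 uM added, 1 hr ambient; Alexa 594 FP and total fluorescence read at 555/632 nm.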
# A number is an active result; n = inactive; u = inconclusive; x = not tested or not shown; [ ] = another dose, or the depositor's remark. In the library only some 9.9% were active in any assay of this set; here they are far more common. Unless noted, calls come from the whole dose curve; as a rule, active = well fitted curve in the direction sought with a large enough effect; inconclusive = small, poorly fitted or top-dose-only effect, or another doubt; inactive = no such curve, though single readings can be large; an effect the other way counts as inactive or inconclusive.
SMILES,HPGD block,KDM4E inh,ALDH1A1 block,Tau fibril ThT,Tau FP inhib,Tau fluor counter
CC1CCCCN1C(=O)Cc1ccc(Cl)cc1 (stereo unspecified),11µM,n,n,n,n,n
COc1ccccc1CNc1ncnc2ccc(-c3ccc(N(C)C)cc3)cc12,u,u,u,11.2µM,u,10µM[quencher]
Nc1[nH]n(-c2ccccc2)c(=O)c1N=Nc1ccc2c(c1)OCO2,x,n,x,2.2µM,u,10µM[quencher]
c1ccc(OCc2nnc3n2N=C(c2ccccc2)CS3)cc1,x,u,10µM,u,n,n
CN(CCC#N)C(=S)Nc1ccc(S(=O)(=O)N2CCOCC2)cc1,x,n,n,n,n,n
CCN1/C(=C/c2sc(-c3ccccc3C)c[n+]2C)Sc2ccccc21,x,n,u,u,n,n
CCOC(=O)c1c(NC(=O)CSc2nnc(-c3ccccc3)o2)sc(C(C)=O)c1C,17.8µM,n,u,n,n,n
CCOC(=O)N1CCN(C(=O)c2ccc(CSc3ccc(Cl)cc3)cc2)CC1,x,n,n,n,n,n
COCCNC(=O)C1CCN(S(=O)(=O)c2ccccc2)CC1,25µM,n,n,n,n,n
Cc1ccc2[nH]c(=O)c(CN(CCc3ccccc3)C(c3nnnn3Cc3ccco3)C(C)C)cc2c1 (stereo unspecified),x,u,x,x,n[0.0958 µM],n[0.0958 µM]
COc1ccc(CNC(=O)c2ccccc2[N+](=O)[O-])cc1,11µM,n,n,n,n,n
Cc1c(C(=O)NCCSCc2ccccc2)cccc1[N+](=O)[O-],x,n,3.2µM,n,n,n
Cc1nc(N2CCCCC2)sc1C(=O)c1ccc(SCCO)c([N+](=O)[O-])c1,x,n,12.6µM,u,n,u
Cc1cccnc1NC1(C(F)(F)F)N=C2SCCN2C1=O (stereo unspecified),x,n,n,n,n,n
COc1ccc(NC(=S)N/C(=N/S(=O)(=O)c2ccc(C)cc2)c2ccccc2)cc1,x,n,u,n,n,n
CCCCOC(=O)c1ccc(-n2nnc3c(sc4nc(C)cc(C)c43)c2=O)cc1,x,x,x,n,n,n
CC(C)(C)c1cc[n+](-c2[nH]c(=O)sc2/C=N/NC([S-])=Nc2ccccc2)cc1,x,n,25µM,u,n,n
CSc1nc(Cl)cc(Nc2ccc(O)cc2)n1,x,n,n,n,n,n
COc1cc(NC(=O)CSc2nnnn2-c2ccccc2)cc(OC)c1OC,n,n,n,n,n,n
CCOC(=O)c1c(Nc2ccccc2)sc(/C=C2\C=Nc3ccccc32)c1O,n,n,n,n,n,u
O=C(CSC1=NC(=O)C(Cc2ccccc2)C(=O)N1)Nc1ncccn1 (stereo unspecified),x,n,n,n,n,n
CCNc1nc(NCC)n2c(SC(C(=O)Nc3cc(Cl)cc(Cl)c3)c3ccccc3)nnc2n1 (stereo unspecified),n,n,n,n,n,n
COC(=O)CNC(=O)c1sc2ncn(CC(=O)Nc3ccc(C)c(Cl)c3)c(=O)c2c1C,x,n,n,n,u,n
CCOc1ccc(CNC(=O)c2ccc3c(c2)nc2n3CCC(C)C2)cc1OC (stereo unspecified),x,x,x,n,n,n
CC1=NN(c2ccccc2)C(=O)/C1=C/C=C/C=C/N(C)C,x,u,n,16µM,n,n
SMILES,HPGD block,KDM4E inh,ALDH1A1 block,Tau fibril ThT,Tau FP inhib,Tau fluor counter
O=C(NCc1cccs1)c1ccc(Cl)s1,16µM,n,n,n,n,n
CCCCOC(=O)c1ccc(OC(=O)c2sc3ncn(Cc4ccccc4Cl)c(=O)c3c2C)cc1,x,x,x,n,n,n
CCOC(=O)c1c(C)[nH]c(N=Nc2ccc(C)cc2C)c1C,n,n,u,6.31µM,n,u
COc1ccc(/C(O)=C2/C(=O)C(=O)N(CCN3CCOCC3)C2c2cccnc2)cc1OC (stereo unspecified),n,u,25.1µM,n,n,n
O=C(Nc1cccc2c1CCCC2)C1CCN(c2nnnn2-c2ccccc2)CC1,n,n,8.9µM,n,n,n
CCOC(=O)Nc1ccc(NS(=O)(=O)c2ccc(C)cc2)cc1,n,n,u,n,n,n
Cc1sc(NC(=O)c2cccs2)c(C(N)=O)c1C,25.1µM,n,11.2µM,n,n,n
CCN=c1sc(C(=O)NCCc2ccccc2)cc(=O)n1CC,n,n,6.3µM,u,n,n
Nc1n[nH]c(N)c1N=Nc1ccc(Cl)cc1Cl,n,n,n,3.55µM,n,u
O=C(COc1ccccc1Cl)N1CCN(c2ccc([N+](=O)[O-])c(N3CCOCC3)c2)CC1,n,n,11µM,13µM,n,u
CCC(=O)Nc1ccc(Br)cn1,x,n,n,n,n,n
CCOC(=O)c1c(NC(=O)CSc2nnc(-c3ccc(C)cc3)o2)sc(C(C)=O)c1C,n,n,n,n,n,n
CCOC(=O)N1CCN(C(=O)c2cnn3c(C)c(Cc4ccc(C)cc4)c(C)nc23)CC1,x,n,25.1µM,n,n,n
COc1ccc(-c2cn3c(n2)sc2cc(C(=O)NCCc4ccccc4)ccc23)cc1,x,x,x,n,n,n
O=C1C=C[C@@H](O)[C@H]2[C@@H]3C(=O)N(C4CCCCC4)C(=O)[C@@H]3CC[C@H]12,x,x,u,n[11.5 µM],n[11.6 µM],n[11.6 µM]
Cc1ccc(CNc2ncnc3c2c(-c2ccccc2)cn3-c2ccccc2)cc1,x,x,x,n,n,n
COc1ccccc1N1CCN(/N=C/C=C/c2ccccc2[N+](=O)[O-])CC1,x,n,x,14.1µM,n,u
COc1ccc(/C=C/C(=O)c2ccc(C)c([N+](=O)[O-])c2)cc1O,22.4µM,n,22.4µM,n,n,n
CCCCC(=O)Nc1cccc(C(=O)Nc2ccccc2C(=O)O)c1,x,n,n,n,n,n
Cc1ccc2[nH]c(C(=O)O)c(-c3ccccc3)c2c1,u,u,u,n,n,n
CCCOc1ccc(-c2nonc2NC(=O)c2ccco2)cc1OCCC,x,x,x,n,n,n
CCN(CC)c1ccc(/C=N/N2C(=O)c3ccccc3C2=O)cc1,n,n,u,u,n,n
O=C(Nc1nncs1)c1c(F)c(F)c(F)c(F)c1F,22.4µM,n,17.8µM,n,n,n
Cc1nc2c(C(=O)O)cnn2c(C)c1Cc1ccccc1,x,x,x,n,n,n
c1ccc(COC2CCCN(Cc3nc(Cc4ccccc4)no3)C2)cc1 (stereo unspecified),x,n,14µM,n,n,n
CC(=O)C1=C(C)NC(SCc2cccc3ccccc23)=C(C#N)C1c1ccco1 (stereo unspecified),u,u,u,n,u,u
Cc1ccc(S(=O)(=O)Nc2nc3ccc(S(=O)(=O)N4CCCC4)cc3s2)cc1,12.6µM,n,0.159µM,n,n,n
CCCc1ccc(Oc2cn[nH]c2-c2ccc(O)cc2O)cc1,n,n,n,u,u,6.31µM[quencher]
CC1(C)Oc2ccc(C#N)cc2[C@@H](OC2=CC(=O)CC2)[C@@H]1O,x,x,n,n,n,n
